High-throughput results: PubChem, National Center for Advancing Translational Sciences (NCATS)
Giardia kill: Giardia lamblia killing. Giardia lamblia trophozoite viability. activity change, % at 7.66 µM, hits read low. hit rate 0.15% among 340,000; in the data active = activity change below about -80%; inconclusive = between about -30% and that limit;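 also: parasites exposed to compound for two days anaerobically before the ATP read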
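Killing of trophozoites was scored by loss of ATP luminescence after a 48 hrs anaerobic exposure to compounds at 37 deg C, using 100 cells per well.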
DT40 TDP1 no CPT: qHTS for Inhibitors of human tyrosyl-DNA phosphodiesterase 1 (TDP1): qHTS in cells in absence of CPT. DT40 Tdp1-/- hTDP1 cells, no CPT, ATP luminescence, 48 h. Potency, µM (series often up to 46.2 µM), for the others: at the top dose activity change, negative = growth inhibition, usual class: inhibitors. hit rate 15% among 420,000. AID 686978, 2013; also: potency is read from the fitted curve at half-maximal effect; nearly all actives have a fitted effect of over 55% in size
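DT40 Tdp1-/-;hTDP1 cells, no CPT (DMSO vehicle only), 400 cells/well; compounds pin-transferred; ≥48 hr, 37 °C; CellTiter-Glo 30 min RT dark, luminescence read.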
IL1B secr inh: inhibitors of inflammasome signaling (IL-1 beta secretion) | THP-1 LPS/ATP IL-1B secretion, AlphaLISA, 16 h; hits give low values | activity change, % at 57.5 µM | hit rate 4.7% among 360,000 | AID 743279; in the data active = activity change below about -50%; inconclusive = mostly about -30% to -49%
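THP-1 cells pretreated 1 hr with compounds (up to 57.5 uM final), then stimulated with LPS (250 ng/mL final) plus ATP (1.25 mM final); secreted IL-1B measured by AlphaLISA after 16 hr, decreased signal indicating inhibition.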
DT40 TDP1 CPT: growth inhibition of DT40 Tdp1-/-;hTDP1 cells with camptothecin (screen for TDP1 inhibitors). chicken DT40 Tdp1-/-;hTDP1 cells + 20 nM CPT, ATP luminescence, 48 h. Potency, µM (highest dose often 46.2 µM), for inactives: top-dose activity change, negative = growth inhibition, hits mostly inhibitors. hit rate 12% among 420,000. AID 686979; also: potency is read from the fitted curve at half-maximal effect; nearly all actives have a fitted effect of over 55% in size
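Cell growth measured by CellTiter-Glo luminescence after a minimum 48 h, 37 C compound exposure with 20 nM CPT in Tdp1-knockout DT40 cells stably expressing hTDP1, seeded 400/well; qHTS titration format.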
TDP1 block: blocks human tyrosyl-DNA phosphodiesterase 1 | AID 485290 | recombinant TDP1, AlphaScreen DNA substrate cleavage | hit rate 0.28% among 350,000 | Q9NUW8 | Potency, µM (top dose mostly 130 µM), for inactives: at the highest dose activity change, negative = inhibition, actives largely listed as inhibitors; also: potency is read from the fitted curve at half-maximal effect; nearly all actives have a fitted effect of over 40% in size
Target sequence (Q9NUW8 whole entry, looked up): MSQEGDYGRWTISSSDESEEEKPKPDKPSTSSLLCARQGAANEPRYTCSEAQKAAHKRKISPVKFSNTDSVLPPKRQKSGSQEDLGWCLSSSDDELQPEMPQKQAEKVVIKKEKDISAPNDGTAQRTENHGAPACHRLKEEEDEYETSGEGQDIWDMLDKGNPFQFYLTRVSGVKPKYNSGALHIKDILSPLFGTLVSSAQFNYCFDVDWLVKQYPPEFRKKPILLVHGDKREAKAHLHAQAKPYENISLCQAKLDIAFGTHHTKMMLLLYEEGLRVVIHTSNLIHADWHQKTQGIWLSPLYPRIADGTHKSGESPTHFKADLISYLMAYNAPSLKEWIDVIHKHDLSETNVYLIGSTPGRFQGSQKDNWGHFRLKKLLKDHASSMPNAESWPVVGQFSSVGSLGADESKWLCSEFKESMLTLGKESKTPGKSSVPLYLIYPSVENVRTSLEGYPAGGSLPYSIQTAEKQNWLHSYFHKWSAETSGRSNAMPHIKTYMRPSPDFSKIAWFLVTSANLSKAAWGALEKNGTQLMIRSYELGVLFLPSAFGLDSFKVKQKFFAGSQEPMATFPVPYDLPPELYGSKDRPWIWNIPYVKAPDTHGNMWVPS
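E. coli-derived human Tdp1, 1 nM final. Cpd preinc 15 min RT; substrate 15 nM final, 5 min RT; AS bead mix 10 ug/ml final, 10 min RT. Signal loss = tyrosine-FITC cleavage. No-enzyme wells = max signal.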
ELG1 DNA repair: ELG1-dependent DNA repair inhibition. Potency, µM (doses to about 46.1 µM), for inactives: at the top dose activity change, negative = inhibition, actives largely listed as inhibitors. AID 504467. HEK293T ELG1-luciferase reporter, luminescence, 16 h; DNA damage induced by 5-fluorouridine. hit rate 2.3% among 330,000; also: potency is read from the fitted curve at half-maximal effect; nearly all actives have a fitted effect of over 55% in size
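Cells (2,000 per well) received 5-fluorouridine plus test compound or DMSO and were incubated 16 hr at 37 °C, 5% CO2. Luciferase activity was read by luminescence 30 min after ONE-Glo addition; signal suppression marked inhibition of damage-induced ELG1 function.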
Numbers without * were called inactive; i = inactive; u = inconclusive; x = not tested or not shown; [ ] = dose if it differs, or a comment. A selection: hits, their analogues and other compounds. The true share with any hit is near 19%. Unless noted, calls follow the shape of the dose curve; as a rule, active = well fitted curve in the direction sought with a large enough effect; inconclusive = small, poorly fitted or top-dose-only effect, or another doubt; inactive = no such curve, though single readings can be large; an effect the other way counts as inactive or inconclusive. % is scaled to controls: 0 for no effect and ±100 for the full control effect.

SMILES	Giardia kill	DT40 TDP1 no CPT	IL1B secr inh	DT40 TDP1 CPT	TDP1 block	ELG1 DNA repair
CCN(CCO)c1ccc(Nc2cc(-c3ccc(-c4ccccc4)cc3)ncn2)cc1	x	15µM*	-8	18µM*	x	x
CCc1nc2c(OCC3CCCCC3)cccn2c1N(C)C(=O)c1ccccc1F	x	16µM*	-18	u	x	x
CCCCCCn1c(=O)n2n(c1=O)[C@@H]1CN(S(=O)(=O)c3ccc(C)cc3)C[C@]1(O)[C@@H](OC(=O)NC1CCCC1)C2	x	u	-21	u	x	x
CCN1C(=O)[C@H]2[C@@H](c3ccc(C)cc3)N[C@]3(CCCN(Cc4ccc(C(F)(F)F)cc4)C3=O)[C@H]2C1=O	x	10µM*	17	13µM*	x	x
O=C(c1ccccc1Cl)N(Cc1ccco1)Cc1ccco1	x	15µM*	x	21µM*	12%	x
CCn1cc(Br)c(C(=O)Nc2sc3c(c2C(N)=O)CCCC3)n1	-19	-3%	i	-12%	6%	u
O=C(Nc1ccccn1)c1cc(-c2ccc(Cl)s2)nc2ccccc12	u	u	12	u	-5%	u
CCn1c(=O)c([N+](=O)[O-])c(NCC(O)c2ccccc2)c2ccccc21 (stereo not drawn)	-4	u	-1	u	3%	u
Cc1nc(N2CCOCC2)c2c(C(=O)N3CCN(c4cccc(C)c4C)CC3)c(C)oc2n1	x	u	x	u	2%	x
O=C(CCCOc1ccccc1)Nc1ccc(S(=O)(=O)Nc2ccccn2)cc1	-7	-1%	15	4%	4%	-13%
Cc1ccccc1CNC(=O)C1=Cc2ccccc2OC1	x	u	x	u	-2%	x
Cc1ccc(-c2c[n+](CC(=O)Nc3c(C)cccc3C)c3n2CCC3)cc1	18	u	-64*	u	1%	u
O=C(COC(=O)c1ccc(O)cc1O)NC1CCCCCC1	4	u	48	u	x	-2%
CCN1C(=O)c2ccccc2S(=O)c2ccc(C(=O)NCc3ccccc3OC)cc21 (stereo not drawn)	x	23µM*	x	u	0%	x
Cc1nc(NC2CCCCC2)c2nc(-c3ccccc3)n(CC3CCN(C)CC3)c2n1	x	x	x	x	6%	x
COCCn1c(N/N=C(C)/C=C/c2ccccc2)nc2c1c(=O)[nH]c(=O)n2C	x	x	x	x	3%	4.6µM*
CN(C)C(=O)c1nc2ccccc2s1	-13	-7%	18	9%	3%	u
OC1CCN(Cc2ccc3c(c2)CN(C/C=C/c2ccco2)CCO3)CC1	x	-12%	x	-17%[9.04 µM]	x	x
COc1ccccc1Cc1c(-c2ccco2)nc2c3ccccc3ccn12	x	16µM*	-2	23µM*	x	x
C[C@@H]1CN([C@H](C)CO)C(=O)CCCn2nncc2CO[C@H]1CN(C)Cc1ccc2cccnc2c1	x	-25%	-5	8%	x	x
COc1ccc(NC(=O)Cn2nnc(-c3ccccc3NS(=O)(=O)c3ccccc3)n2)cc1	13	18µM*	7	23µM*	-2%	-6%
Cc1oc(-c2ccc(Cl)cc2)nc1CN1CCC(C(=O)NCc2cccs2)CC1	10	u	-54*	u	2%	u
CCOc1ccc(C(=O)N2CCSC2=S)cc1	-8	-2%	0	-22%	1%	-1%
O=C(C1CC(=O)N(C2CCCCC2)C1)N1CCc2ccccc21 (stereo not drawn)	4	-8%	17	-11%	7%	-4%
CSc1nc(=O)c2c(n1C)NC(=O)CC2c1cc(F)cc(F)c1 (stereo not drawn)	x	-23%	x	-28%	-7%	x
SMILES	Giardia kill	DT40 TDP1 no CPT	IL1B secr inh	DT40 TDP1 CPT	TDP1 block	ELG1 DNA repair
ClCc1csc(-c2ccccc2Cl)n1	-14	18µM*	-3	12µM*	x	-10%
CCN(C(=O)COC(=O)CC1CCCCC1)c1c(N)n(Cc2ccccc2)c(=O)[nH]c1=O	-4	11%	14	-3%	-3%	16%
CCOC(=O)/C(C#N)=C(C)/C=C1\Sc2ccccc2N1CC	-2	18µM*	-3	u	3%	4%
COc1ccc(CC(=O)Nc2cccc(/C(C)=N/NC(=O)C3(C)CC3(Br)Br)c2)cc1 (stereo not drawn)	-23	u	26	16µM*	5%	-26%
CC(=O)c1cccc(N=c2scc(-c3ccc(S(=O)(=O)N4CCOCC4)cc3)n2CCO)c1	-13	2.6µM*	17	6.5µM*	-3%	u
COC(=O)C1(C(=O)OC)C[C@H](/C=C/c2ccccc2)N(Cc2ccccc2OC)[C@@H]1c1ccccc1	x	15µM*	0	u	x	x
CCN(CCn1cccn1)Cc1cn[nH]c1-c1ccc(-c2ccccc2)cc1	58	23µM*	-22	u	6%	u
FC(F)(F)c1ccc(C2[C@H]3CN(Cc4cccnc4)[C@H](c4ccccc4)C34CC2(c2ccccc2)C4)cc1 (stereo partly drawn)	0	u	9	18µM*	10%	22%
Cc1oc(-c2ccc(Cl)cc2)nc1CN1CCCC(C(=O)NCCc2ccc(Cl)cc2)C1 (stereo not drawn)	x	5.8µM*	x	7.3µM*	5%	x
CCc1nc(SCC(=O)Nc2ccc3c(c2)OCCO3)c2oc3ccccc3c2n1	-16	26µM*	4	u	3%	-14%
CC(NC1=CC(=O)c2cccnc2C1=O)C(O)c1ccccc1 (stereo not drawn)	8	3.3µM*	-100*	1.5µM*	x	x
O=C(CCc1ccccc1)Nc1ccc(F)cc1F	-5	-5%	-22	4%	6%	u
CC(=O)c1ccc(N/C=C\C(=O)c2ccc(C)cc2)cc1	1	1%	6	1%	2%	u
CN1CCN(C(CNC(=O)C(=O)Nc2ccccc2)c2ccc3c(c2)OCO3)CC1 (stereo not drawn)	x	-21%	x	0%	4%	x
CN(C)CCCNC(=O)C(=O)Nc1ccc2c(c1)N(S(=O)(=O)c1cccs1)CCC2	-4	u	-15	u	0%	4%
CCOc1ccc(NC(=O)c2ccc(NC(=O)CCS(=O)(=O)c3cccs3)cc2)cc1	x	-2%	x	2%	-1%	x
CC(C)Oc1cccc(C(=O)C2CCCN(Cc3ccc(Oc4ncccn4)cc3)C2)c1 (stereo not drawn)	-11	u	-21	5%	4%	-19%
Cc1cccn2c(=O)c3cc(C(=O)N(Cc4ccccc4)C(C)C)sc3nc12	x	21µM*	x	16µM*	-12%	x
